High-throughput results from PubChem.
Hits are enriched below; roughly 1.1% of the tested compounds scored in any of these assays.
Apoferritin bind – qHTS Assay for Identification of Novel General Anesthetics; Ferritin light chain (Equus caballus), P02791; apoferritin/1-aminoanthracene competitive binding, fluorescence; Potency, µM (series often up to 77.5 µM), for the others: at the highest dose activity change, negative = displacement, usual class: inhibitors; 350,000 compounds, 0.074% hits; AID 485281, 2010; note: potency is the fitted concentration of half-maximal effect; % is set by controls: 0 for no effect and ±100 for the full control effect; nearly all actives have a fitted effect of over 20% in size
Target sequence (P02791 2-175 limits assumed): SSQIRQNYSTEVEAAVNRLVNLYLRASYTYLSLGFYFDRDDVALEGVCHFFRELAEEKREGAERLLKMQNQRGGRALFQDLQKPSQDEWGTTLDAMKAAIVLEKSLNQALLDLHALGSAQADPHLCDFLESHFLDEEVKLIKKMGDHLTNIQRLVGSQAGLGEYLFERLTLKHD
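10 uM apoferritin + 50% sat. 1-AMA, PBS; cpd 10 min RT; Ex380/Em535 endpoint; normalized to free probe vs complex; 4-param Hill fit; propofol titration as pos. ctrl.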
p53 reactivation – qHTS assay for re-activators of p53 using a Luc reporter; H1299 p53-A138V BP100-luciferase reporter, luminescence, 24 h; Potency, µM (series often up to 92.2 µM), for the others: at the highest dose activity change, positive = activation, most hits filed as activators; 320,000 compounds, 0.063% hits; note: potency is the fitted concentration of half-maximal effect; % of control where 0% means no effect; nearly all actives have a fitted effect of over 45% in size
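H1299 (p53-null), stable ts p53-A138V + BP100-Luc; 1000 cells/well, Opti-MEM/10% FBS; cpd 4 pt, 1:5; 24 h, 37 deg C, 5% CO2; detection reagent 10 min RT; luminescence.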
BRCA1 expr act – qHTS Assay to Identify Small Molecule Activators of BRCA1 Expression | MCF7-BRCA1-FFLuc reporter, luminescence, 48 h; response scale: scaled: vehicle 0%, 10 µM genistein 100% | Potency, µM (doses to about 46.1 µM), for inactives: top-dose activation, hits mostly activators | AID 624202, 2012 | 380,000 compounds, 1.1% hits; note: potency is the fitted concentration of half-maximal effect; nearly all actives have a fitted effect of over 80% in size
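Luminescence from a BRCA1-driven firefly luciferase in MCF7 cells was the read-out, taken 15 min after substrate addition following 48 h compound exposure at 37 °C. Data were normalized to a 10 microM genistein control and DMSO vehicle.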
miR-21 act – qHTS Assay for Modulators of miRNAs and/orActivators of miR-21; 340,000 tested, under 10 active; Potency, µM (titrated, usually from 38.3 µM), for inactives: top-dose activity change, positive = activation, usual class: activators; HeLa miR-21 FLuc reporter, luciferase, 48 h;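 note: % of control where 0% means no effect; miR-21 action dims this reporter so a rising signal means less miR-21 action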
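Luminescence from a firefly luciferase reporter carrying a miR-21 binding site downstream, stably expressed under a CMV promoter in HeLa cells that make miR-21 endogenously, reports miRNA modulation after 48 h compound exposure up to approximately 40uM final.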
Numbers without * were called inactive; ? = inconclusive; . = no result given; [ ] = dose if it differs, or a comment. Calls come from the whole dose curve; as a rule, active = well fitted curve in the direction sought with a large enough effect; inconclusive = small, poorly fitted or top-dose-only effect, or another doubt; inactive = no such curve, though single readings can be large; an effect the other way counts as inactive or inconclusive.

SMILES	Apoferritin bind	p53 reactivation	BRCA1 expr act	miR-21 act
O=C(NCCSc1c[nH]c2ccccc12)c1ccc(Cl)cc1	-10.4%	.	.	6.0%
N#C/C(=C/c1ccc(N2CCCCC2)o1)C(=O)Nc1ccc2ccccc2c1	-13.7%	26.0%	40.5%	-20.4%
CSc1ccc(CN2CCC(C)(Oc3ccc(-n4ccnc4)cc3)C2)cc1 (stereo unspecified)	.	.	-28.9%	.
Cc1ccc2c(c1)COc1c3ccc(C(=O)N4CCOCC4)cc3nn1-2	0.0%	24.2%	4.47µM*	-60.9%
CC12CCC(=O)N1C(C(=O)NNC(=O)c1ccc(Br)cc1)CS2 (stereo unspecified)	.	-1.8%	-4.2%	.
CCCCNC(=O)c1ccc2c(OCC)n(CCCC)nc2c1	-1.9%	-3.7%	-1.3%	-7.3%
O=c1oc(CCCO)cc2ccc(/C=C/c3cccc([N+](=O)[O-])c3)cc12	.	11.0%	6.31µM*	.
O=C(Nc1ccc(NC(=O)C2CC2)cn1)c1ccccc1	-2.8%	16.6%	?	-4.6%
CCCN(CCC)C(=O)CN1C(=O)CSc2ccc(S(=O)(=O)N3CCC(C)CC3)cc21	?	.	.	0.2%
CCOc1ccc(NC(=O)Cc2ccc(NC(=O)N3CCCCc4ccccc43)cc2)cc1	-2.3%	.	0.0%	-26.6%
COc1ccc(C(=S)NCS(=O)(=O)c2ccc(C)cc2)cc1	?	8.6%	6.2%	-6.5%
COc1ccc(/C(N)=N/OC(=O)c2ccc3c(c2)OCO3)cc1	-6.7%	18.8%	3.16µM*	-42.7%
Cc1cccc(OCc2ccc(-c3nc(C#N)c(NCc4cccnc4)o3)o2)c1	36.6%	.	.	?
Cc1ccc(Cl)cc1N1CCN(C(=O)c2ccc3c(c2)N(Cc2ccc(F)cc2)CCS3)CC1	-17.2%	.	.	20.8%
Cc1cc(C)n(-c2nnc3c4ccccc4n(C)c3n2)n1	-7.3%	7.9%	1.41µM*	-38.4%
CSc1ccccc1C(=O)Nc1nc2ccccc2c(=O)[nH]1	-23.4%	4.1%	11.2µM*	-38.2%
CCOc1ccc(-c2ccc(SCC(=O)NCC3CCCO3)nn2)cc1 (stereo unspecified)	-12.6%	15.1%	3.98µM*	-24.1%
COC(=O)Nc1ccc(OCc2ccccc2)cc1	-6.3%	27.2%	12.6µM*	-67.1%
Cc1cc(/C(N)=N/OC(=O)c2cccc(Cl)c2)no1	-4.8%	8.9%	32.2%	-53.3%
CCOC(=O)c1sc(N(Cc2ccccc2)C(=O)COC(=O)c2cnccn2)nc1C	-16.4%	-2.4%	81.0%	-16.9%
CC(C)(C)c1csc(NC(=O)c2ccc(Cl)s2)n1	?	-1.5%	-20.1%	6.7%
O=C(Nc1ccc(N2CCOCC2)c(Cl)c1)c1cccnc1Cl	1.8%	7.6%	-0.2%	-21.3%
Nc1ccc2nc3c(=O)n(C4CCCCC4)c(=O)[nH]c3nc2c1	144.1%	12.0%	7.08µM*	-67.4%
O=C(NCCc1c[nH]c2ccccc12)c1ccc(F)cc1F	-9.3%	?	3.98µM*	-69.4%
O=C(NCCC1=CCCCC1)c1cnc2n(c1=O)CCS2	-4.6%	?	8.91µM*	-63.4%
SMILES	Apoferritin bind	p53 reactivation	BRCA1 expr act	miR-21 act
COc1ccc(/C=C/c2nnc(NC(=O)COc3cccc(C)c3)s2)cc1	36.2%	-1.8%	4.47µM*	-15.8%
O=C(Nc1nc2n(n1)C(c1ccccc1)C=C(c1ccccc1)N2)c1ccc(Cl)c([N+](=O)[O-])c1 (stereo unspecified)	?	.	.	-6.4%
N#C/C(=C/c1ccc(N2CCCCC2)o1)C(=O)Nc1ccc(Cl)cc1	-7.8%	?	4.47µM*	-48.9%
COc1cccc(CNC(=O)C2CCN(C(=O)N3CCOc4ccc(Cl)cc43)CC2)c1OC	-3.1%	.	.	26.7%
Cc1ccc(C2NNC(=O)C2NC(=O)c2ccccc2)cc1 (stereo unspecified)	-11.7%	0.2%	11.2µM*	-43.3%
O=c1cc(-c2ccc3c(c2)OCO3)oc2ccccc12	-3.0%	?	34.1%	-38.0%
O=C(C1CC1)N1CCN(c2ccc([N+](=O)[O-])cc2-n2cccc2)CC1	0.2%	0.8%	-25.3%	12.7%
Cc1ccc(/C(N)=N/OC(=O)c2ccc3c(c2)OCO3)cc1	-11.6%	?	?	-60.3%
CCc1ccccc1N(CC)C(=O)c1cc2c(s1)-c1ccccc1OC2	9.7%	.	-20.0%	9.3%
C/C(=N\NC(=O)C1CC1)c1ccc(Cl)c(Cl)c1	-6.8%	-1.3%	63.7%	-21.6%
COc1ccccc1C1=NC(c2ccc(F)cc2)N=C1C (stereo unspecified)	-12.6%	17.0%	12.6µM*	-30.1%
COc1ccc(CCn2nc(C)c([N+](=O)[O-])c2C)cc1	-6.9%	27.9%	8.91µM*	-63.8%
O=C(Nc1ccc(NC(=O)C2CC2)cn1)c1ccccc1Cl	5.1%	?	12.6µM*	-16.4%
CCOc1ccc(NC(=O)CC2C(=O)N(c3ccc(F)cc3)C(=O)N2Cc2ccc(OC)c(OC)c2)cc1 (stereo unspecified)	-14.4%	.	.	1.2%
Cn1c(/C(C#N)=C/c2ccc(O)cc2)nc2ccccc21	0.3%	6.5%	11.2µM*	-53.3%
COc1ccc(CNC(=O)c2ccc3c(c2)CCN3S(=O)(=O)c2ccc(C)cc2)cc1	26.3%	.	.	21.9%
CC[C@]1(C(=O)OC)[C@H]2C(=O)N(C)C(=O)[C@H]2[C@H]2CN=C(SCc3ccc(C(=O)OC)cc3)N21	.	-7.1%	7.8%	.
CCOc1ccc(NC(=O)Cc2ccccc2)cc1	-14.6%	?	7.08µM*	-71.5%
CN(C)S(=O)(=O)c1ccc(C(=O)OCC2CC2(Cl)Cl)cc1 (stereo unspecified)	-16.1%	-1.1%	1.3%	-0.3%
COc1ccc(OCC(=O)NCCc2c[nH]c3ccccc23)cc1	-13.6%	-7.1%	-25.2%	-5.8%
Cc1ccc(NC(=O)N2CCC(c3ccccc3)C2)cc1C (stereo unspecified)	?	18.2%	2.82µM*	-37.5%
CCCCn1c(N)c(N(CC(C)C)C(=O)COC(=O)Cc2cccc(OC)c2)c(=O)[nH]c1=O	.	8.0%	-1.5%	.
O=C1CC(c2ccc3c(c2)OCCO3)Oc2ccccc21 (stereo unspecified)	?	?	11.2µM*	-62.8%
Nc1ccc2oc(-c3ccccc3Cl)cc(=O)c2c1O	?	?	7.08µM*	-102.3%
Cc1cccn2c(=O)c3cc(C(=O)NCCC4=CCCCC4)n(C)c3nc12	1.9%	-2.0%	-0.3%	-1.9%
SMILES	Apoferritin bind	p53 reactivation	BRCA1 expr act	miR-21 act
Cc1ccsc1C(=O)NCCc1c[nH]c2ccccc12	-12.3%	?	12.6µM*	-60.7%
O=C(CCN1C(=O)/C(=C/c2ccccc2Cl)SC1=S)N1CCOCC1	-9.6%	15.8µM*	-53.4%	0.6%
O=C1NN(c2ccc(Cl)cc2)C(=O)/C1=C\c1ccc(-c2cccc(C(=O)O)c2)o1	1.5%	9.3%	8.91µM*	-2.4%
N#CC(C(=O)c1ccco1)c1ccccn1 (stereo unspecified)	0.4%	?	14.1µM*	-30.5%
COc1ccc(C(=O)N2CCCC(c3ccccc3)C2)cc1 (stereo unspecified)	?	-6.1%	?	-18.1%
Cn1c(C(=O)NCCC2=CCCCC2)cc2c(=O)n3ccccc3nc21	64.0%	17.5%	11.2µM*	-22.3%
COc1c2ccoc2nc2c(OC)cccc12	-9.9%	5.9%	25.1µM*	-42.4%
